Test results: PubChem BioAssay (NCATS)
Several values for one entry are separate records, joined by “and”; a condition that tells them apart may be missing. Identical values can stand only once. Records with an inconclusive call do not appear. A call without a number means that no potency is given here. A number with no mark means an inactive call. Activity calls are given as the source filed them. Calls follow the shape of the dose curve; as a rule, active = well fitted curve in the direction sought with a large enough effect; inconclusive = small, poorly fitted or top-dose-only effect, or another doubt; inactive = no such curve, though single readings can be large; an effect the other way counts as inactive or inconclusive.

Tests used:
[1] = Viability qHTS for spleen associated tyrosine kinase inhibitor (SYKi) naive MV4-11 cells (AID 1963823); also: nearly all actives have a fitted effect of over 40% in size; also: potency is read from the fitted curve at half-maximal effect
Summary of the method: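 SYKi-naive MV4-11 AML cells, 500 per well, were exposed to library compounds for 72 hr at 37 C, 5% CO2. Viability was then read by CellTiter-Glo luminescence after 10 min at room temperature.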

[2] = Viability qHTS for spleen associated tyrosine kinase inhibitor (SYKi) drug resistant MV4-11 cells (AID 1963824); also: nearly all actives have a fitted effect of over 35% in size; also: potency is read from the fitted curve at half-maximal effect
Summary of the method: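 CellTiter-Glo luminescence, read 10 min after reagent addition, reports viability after a 72 hr compound exposure. Cells are an MV4-11 line made resistant to SYK inhibition, seeded at 500 per well onto compound-containing plates.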

[3] = Cellular viability qHTS for adrenocortical cancer (ACC) cell line SW-13 (AID 1963989); settings: SW-13 ACC cells viability, CellTiter-Glo, 48 h; activity (max response): stronger effect = lower value; also: nearly all actives have a fitted effect of over 65% in size; also: potency is read from the fitted curve at half-maximal effect;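 as to activity (max response): cells grown in serum-free medium with ITS supplement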
Summary of the method: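 Here, serum-free SW-13 cultures were dosed up to 46 uM. Following 48 h, ATP-dependent luminescence (CellTiter-Glo) reported viable cells, and logistic modeling produced IC50 values.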

[4] = Quantitative highthroughput screen to assess conditional lethalithy of SEM cells grown in Human Plasma-Like Medium with dialyzed fetal bovine serum (HPLM+ds) (AID 1963882); also: nearly all actives have a fitted effect of over 35% in size; also: potency is read from the fitted curve at half-maximal effect; as to Viability: series mostly up to about 46 µM
Summary of the method: (§1)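 Each medium arm—HPLM with 10% dialyzed FBS, or RPMI1640 with 5 mM glucose and 10% untreated or dialyzed FBS—was screened against an 11-point, 3-fold compound titration for 48 h at 37 °C, with CellTiter-Glo luminescence as endpoint.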

[5] = Quantitative highthroughput screen to assess conditional lethalithy of SEM cells grown in RPMI1640 with unreated serum (RPMI+s) (AID 1963883); also: nearly all actives have a fitted effect of over 35% in size; also: potency is read from the fitted curve at half-maximal effect
Summary of the method: as §1

[6] = Cellular viability qHTS for adrenocortical cancer (ACC) cell line NCI-H295R (AID 1963990); also: nearly all actives have a fitted effect of over 60% in size; also: potency is read from the fitted curve at half-maximal effect
Summary of the method: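 Viability of NCI-H295R after 48 h of treatment (final up to 46 uM) measured through cellular ATP luminescence.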

[7] = Quantitative highthroughput screen to assess conditional lethalithy of P12 Ichikawa cells grown in RPMI1640 with dialyzed fetal bovine serum (RPMI+ds) (AID 1963880); settings: Potency: P12-Ichikawa viability; also: nearly all actives have a fitted effect of over 35% in size; also: potency is read from the fitted curve at half-maximal effect
Summary of the method: as §1

[8] = Quantitative highthroughput screen to assess conditional lethalithy of P12 Ichikawa cells grown in RPMI1640 with untreated serum (RPMI+s) (AID 1963881); settings: Potency: viability; also: nearly all actives have a fitted effect of over 35% in size; also: potency is read from the fitted curve at half-maximal effect; as to Viability: series mostly up to about 46 µM
Summary of the method: as §1

[9] = Quantitative highthroughput screen to assess conditional lethalithy of P12 Ichikawa cells grown in Human Plasma-Like Medium with dialyzed fetal bovine serum (HPLM+ds) (AID 1963879); settings: Potency: viability; also: nearly all actives have a fitted effect of over 35% in size; also: potency is read from the fitted curve at half-maximal effect; as to Viability: series mostly up to about 46 µM
Summary of the method: as §1

[10] = Quantitative highthroughput screen to assess conditional lethalithy of SEM cells grown in RPMI1640 with dialyzed fetal bovine serum (RPMI+ds) (AID 1963884); also: nearly all actives have a fitted effect of over 35% in size; also: potency is read from the fitted curve at half-maximal effect; as to Viability: series mostly up to about 46 µM
Summary of the method: as §1

[11] = Quantitative highthroughput screen to assess conditional lethalithy of NOMO1 cells grown in Human Plasma-Like Medium with dialyzed fetal bovine serum (HPLM+ds) (AID 1963878); also: nearly all actives have a fitted effect of over 35% in size
Summary of the method: as §1

[12] = Quantitative highthroughput screen to assess conditional lethalithy of NOMO1 cells grown in RPMI1640 with untreated serum (RPMI+s) (AID 1963876); also: nearly all actives have a fitted effect of over 35% in size
Summary of the method: as §1

Cc1nnc2n1-c1sc(CCC(=O)N3CCOCC3)cc1C(c1ccccc1Cl)=NC2
Potency [1]: inactive | Potency [2]: inactive | activity (max response) [3]: 5.36%

O=C(CCl)c1ccc(Cl)cc1Cl
Potency [1]: inactive | Potency [2]: inactive | activity (max response) [3]: -3.67%

CCC1(c2ccccc2)C(=O)N(COC)C(=O)N(COC)C1=O
Potency [1]: inactive | Potency [2]: inactive | activity (max response) [3]: -1.61%

CCOP(=O)(OCC)C(C)NC(=O)N(CCCl)N=O (stereo not drawn)
Potency [1]: inactive | Potency [2]: 16.6 µM (active) | Potency [4]: inactive | Potency [5]: inactive | activity (max response) [3]: 3.2% | Potency [6]: inactive

C=C(C)[C@H]1Cc2c(ccc3c2O[C@@H]2COc4cc(OC)c(OC)cc4[C@@H]2C3=O)O1
Potency [1]: 0.0376 µM (active) | Potency [2]: 0.0376 µM (active) | Potency [7]: 4.69 µM (active) | Potency [8]: 2.09 µM (active) | Potency [4]: 5.26 µM (active) | Potency [5]: 4.18 µM (active) | Potency [3]: 0.0116 µM (active) | Potency [6]: 0.103 µM (active)

CCCCC1C(=O)NC(=O)N(C2CCCCC2)C1=O (stereo not drawn)
Potency [1]: inactive | Potency [2]: inactive | activity (max response) [3]: -4.2% | Potency [6]: inactive

CN1C(=O)NC(=O)C(C)(C2=CCCCC2)C1=O (stereo not drawn)
Potency [1]: inactive | Potency [2]: inactive | activity (max response) [3]: -0.484% | Potency [6]: inactive

CC(C)NCC(O)c1ccc([N+](=O)[O-])cc1 (stereo not drawn)
Potency [1]: inactive | Potency [2]: inactive | activity (max response) [3]: -6.95%

CCN1CCCC1CNC(=O)C(O)(c1ccccc1)c1ccccc1 (stereo not drawn)
Potency [1]: inactive | Potency [2]: inactive | activity (max response) [3]: -3.88%

O=C(O)c1nn(Cc2ccc(Cl)cc2Cl)c2ccccc12
Potency [1]: inactive | Potency [2]: inactive | Potency [9]: inactive | Potency [8]: inactive | Potency [5]: inactive | Potency [10]: inactive | activity (max response) [3]: 8.06% and -12.7%

Nc1ccccc1
Potency [1]: inactive | Potency [2]: inactive | activity (max response) [3]: 7.78% | Potency [6]: inactive

C[N+]1(CCF)[C@@H]2CC[C@H]1CC(OC(=O)C(O)(c1ccccc1)c1ccccc1)C2 (stereo partly drawn)
Potency [1]: inactive | Potency [2]: inactive | activity (max response) [3]: 9.46% | Potency [6]: inactive

CCN1CCN(C(=O)Cc2ccc(Nc3ncc(F)c(Nc4ccc(C(=O)Nc5ccccc5Cl)cc4)n3)cc2)CC1
Potency [1]: 0.468 µM (active) | Potency [2]: 0.525 µM (active) | Potency [10]: 4.69 µM (active) | Potency [6]: 3.55 µM (active)

COC(=O)[C@@H](N)CCCN/C(N)=N/[N+](=O)[O-]
Potency [1]: inactive | Potency [2]: inactive | activity (max response) [3]: 3%

O=C(CCCN1CCC2(CC1)C(=O)NCN2c1ccccc1)c1ccc(F)cc1
Potency [1]: inactive | Potency [2]: inactive | activity (max response) [3]: -12.3% | Potency [6]: inactive

C/C1=C/C[C@@H](/C(C)=C/c2csc(C)n2)OC(=O)C[C@H](O)C(C)(C)C(=O)[C@H](C)[C@@H](O)[C@@H](C)CCC1
Potency [1]: 0.0332 µM (active) | Potency [2]: 0.0332 µM (active) | Potency [6]: 0.0224 µM (active)

CCCCCCCCCC(=O)O[C@H]1CC[C@H]2[C@@H]3CCC4=CC(=O)CC[C@@H]4[C@H]3CC[C@]12C
Potency [1]: inactive | Potency [2]: inactive | activity (max response) [3]: 6.32% | Potency [6]: inactive

O=C(NC(O)C(Cl)(Cl)Cl)NC(O)C(Cl)(Cl)Cl (stereo not drawn)
Potency [1]: inactive | Potency [2]: inactive | activity (max response) [3]: 11.7% | Potency [6]: inactive

Cc1ncc(OC[C@@]2(c3cccc(F)c3)C[C@H]2C(=O)Nc2ccc(F)cn2)c(C)n1
Potency [1]: inactive | Potency [11]: inactive | Potency [5]: inactive | activity (max response) [3]: 7.8% | Potency [6]: inactive

Clc1cccc(N2CCNCC2)c1
Potency [1]: inactive | Potency [2]: inactive | activity (max response) [3]: 2.07% | Potency [6]: inactive

O=S(=O)(F)Cc1ccccc1
Potency [1]: inactive | Potency [12]: inactive | Potency [9]: inactive | Potency [7]: inactive | Potency [8]: inactive | Potency [5]: inactive | Potency [10]: inactive | activity (max response) [3]: 2.11% | Potency [6]: inactive

NN=C(N)N
Potency [1]: inactive | Potency [2]: inactive | Potency [6]: inactive

CC(=O)Nc1ccc(OC[C@](C)(O)C(=O)Nc2ccc([N+](=O)[O-])c(C(F)(F)F)c2)cc1
Potency [1]: 16.6 µM (active) | Potency [12]: inactive | Potency [9]: inactive | Potency [7]: inactive | activity (max response) [3]: 0.634% | Potency [6]: inactive

O=P1(N(CCCl)CCCl)NCCCO1 (stereo not drawn)
Potency [1]: inactive | Potency [9]: 10.5 µM (active) | Potency [4]: 9.35 µM (active) | Potency [5]: 8.33 µM (active) | Potency [10]: 9.35 µM (active) | activity (max response) [3]: 0.4% and 11% | Potency [6]: inactive
